Screening results (PubChem BioAssay)
A selection: hits, their analogues and other compounds. The true share with any hit is near 1.5%.
Coupling enz: coupling enzyme interference in Giardia aldolase counter-screen; coupling enzyme system counterscreen, AmpLite Red fluorescence; AID 2472; hit rate 0.67% among 290,000; activity change, negative = inhibition, % at 58.2 µM, hits read low; in the data active means activity change below about -30%
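Compounds tested against the coupling enzymes alone at 57.5 uM final; readout was AmpLite Red fluorescence (525/598 nm) after 20 min at RT.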
GALK inhibitor: galactokinase (human) inhibition | P51570 | Purified GALK, Kinase-Glo residual ATP luminescence | Potency, µM (top dose mostly 57.5 µM), usual class: inhibitors | hit rate 0.007% among 270,000
Target sequence (P51570 whole entry, looked up): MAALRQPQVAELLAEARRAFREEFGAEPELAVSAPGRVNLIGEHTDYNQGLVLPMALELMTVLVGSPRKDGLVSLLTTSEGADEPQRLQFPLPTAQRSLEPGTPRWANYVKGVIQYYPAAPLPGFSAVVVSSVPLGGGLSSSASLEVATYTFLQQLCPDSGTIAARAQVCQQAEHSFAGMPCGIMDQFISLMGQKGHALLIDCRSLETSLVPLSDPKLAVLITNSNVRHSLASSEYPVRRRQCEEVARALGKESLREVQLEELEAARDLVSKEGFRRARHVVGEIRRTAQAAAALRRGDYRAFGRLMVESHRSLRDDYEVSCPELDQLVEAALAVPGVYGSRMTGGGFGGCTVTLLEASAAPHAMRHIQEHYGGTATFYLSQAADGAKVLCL
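Quantitative HTS: GALK 5 nM, ATP 35 uM, galactose 100 uM, 1 h room temperature, then luciferase-based ATP detection.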
PI4K2A block: PI4K2A (human) kinase inhibition | Q9BTU6 | purified PI4K2A, ADP-Glo luminescence, 1 h; hits give low values | activity change, negative = inhibition, % at 76.9 µM | hit rate 0.13% among 420,000 | AID 1346378; in the data active means activity change below about -50%; inconclusive means mostly about -30% to -49%
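Compounds are screened against recombinant PI4K2A using PI as substrate and ATP, the latter dispensed at 300 microM. Reactions run one hour at ambient temperature before ADP-Glo detection; full inhibition defined by wells lacking enzyme.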
TrxR1 substrate: substrates of rat thioredoxin reductase 1. O89049. purified TrxR1 substrate turnover, NADPH consumption readout. Potency, µM (top dose mostly 114 µM). hit rate 0.01% among 390,000. AID 588456; further: nearly all actives have a fitted effect of over 50% in size
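Rat TrxR1, dispensed at 90 nM, was prereduced with 400 uM NADPH (final) for 5 min at ~22 deg C, then incubated with compound 15 min before 400 uM selenite. A first-read NADPH fluorescence drop versus no-compound background flagged substrates.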
Giardia kill: Giardia lamblia killing; Giardia lamblia trophozoite viability; activity change, % at 7.66 µM, hits read low; hit rate 0.15% among 340,000; AID 540267; in the data active means activity change below about -80%; inconclusive means between about -30% and that limit;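 further: parasites exposed to compound for two days anaerobically before the ATP read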
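Trophozoite viability was measured as ATP-dependent luminescence, read 15-30 min after reagent addition. Before that, parasites at 100 cells/well were exposed to compounds for 48 h, anaerobically, at 37 deg C.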
rTrxR1 inhibitor: inhibitors of rat thioredoxin reductase 1. recombinant rTrxR1, NADPH fluorescence consumption, selenite substrate. O89049. hit rate 1% among 390,000. AID 588453. Potency, µM (series often up to 114 µM), hits mostly inhibitors; further: nearly all actives have a fitted effect of over 65% in size
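Rat TrxR1 (90 nM in the dispensed reagent) was pre-reduced with 400 uM NADPH for 5 min at room temperature, then incubated with compound for 15 min. After 400 uM selenite was added, NADPH fluorescence (Ex 340/Em 450 nm) was followed for 8 min.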
Numbers stand for hits; 0 = inactive; ? = inconclusive; - = no result shown; [ ] = remark or other dose. Unless noted, the call rests on the fitted dose curve; in most records, active means well fitted curve in the direction sought with a large enough effect; inconclusive means small, poorly fitted or top-dose-only effect, or another doubt; inactive means no such curve, though single readings can be large; an effect the other way counts as inactive or inconclusive.

SMILES	Coupling enz	GALK inhibitor	PI4K2A block	TrxR1 substrate	Giardia kill	rTrxR1 inhibitor
CC1OC(CC(=O)O)CC2=C1C(=O)c1c(O)cccc1C2=O (centres undefined)	-	-	-59.3	0	0	0
O=C(COc1ccccc1C(=O)Nc1ccccc1)NCCCCc1ccccc1	-	-	-	0	-	0
N#C/C(=C\c1coc2ccc(O)cc2c1=O)C(=O)Nc1nc2ccccc2s1	0	?	0	0	0	14µM
CCSC1(SCC)N=C(N)C2(C#N)C(c3ccc(OC)c(OC)c3OC)C12C#N (centres undefined)	0	0	0	0	0	45µM
Oc1ccc(/C=N/Nc2cc(N3CCCC3)nc(N3CCCC3)n2)cc1	-44	0	0	0	0	0
CC[C@@H](C)[C@H](NC(=O)OC(C)(C)C)c1nnc(S(=O)(=O)Cc2cc(C)ccc2C)o1	0	0	0	0	0	1.1µM
O=C(Nc1ccc(F)cc1F)c1ccc2c(O)c(S(=O)(=O)c3ccc(Cl)cc3)c(=O)[nH]c2c1	-	-	0	0	-	0
CCOC(=O)c1cc2c(ccn2C)n1CC(=O)N1CCN(c2cccc(C(F)(F)F)c2)CC1	-33	0	0	0	0	0
COCCn1c(C)cc(O)c(C(c2cccc(F)c2)N2CCN(c3ccccc3)CC2)c1=O (centres undefined)	-	-	0	0	-	?
CC(C)(C)c1ccc(C(=O)Nc2ccc(NC(=O)c3ccc(Cl)c(Cl)c3)cc2)cc1	-	-	0	0	-	0
NCCNCCN	-44	-	-	-	-	-
O=C1NN(c2ccccc2)C(=O)C1=Cc1ccccc1	-	-	0	-	-	-
O=C(COc1ccccc1Cl)N(Cc1cccc(F)c1)C1CCS(=O)(=O)C1 (centres undefined)	-	-	0	0	-	0
Nc1sc2c(c1C(=O)NC1CCS(=O)(=O)C1)CCC2 (centres undefined)	0	0	0	0	0	25µM
COc1cc(NC(=O)c2ccc([N+](=O)[O-])o2)ccc1NC(=O)c1ccco1	0	0	0	0	-96	0
C=C(C(C)=O)C(O)c1cccc(OC)c1 (centres undefined)	0	-	-	-	-	-
CCCCC1(C)OC(=O)C(=Cc2ccc(-c3ccc(Cl)c(C(=O)O)c3)o2)C(=O)O1 (centres undefined)	0	0	?	0	0	?
Cc1cc(N2CCN(C(=O)Oc3ccc(C(F)(F)F)cc3)CC2)c2ccccc2n1	-	-	0	-	-	-
S=c1[nH]nc(-c2n[nH]c3c2CCC3)n1N=Cc1ccc(OCc2ccccc2)cc1	-	-	0	-	-	-
COC(=O)C1=C(C)OC(N)=C(C#N)C1c1cc(OC)c(OCC(N)=O)cc1Cl (centres undefined)	-30	0	0	0	0	?
COc1ncnc2c1NC1=C(S2)C(=NCCC(=O)O)CC(C)(C)C1	-48	0	0	?	0	0
Cc1c(CC(=O)NCCc2ccccc2F)c(=O)oc2cc(O)c(Cl)cc12	-	-	0	0	-	71µM
CC(C)C[C@H](N)c1nnc(S(=O)(=O)Cc2cccc(F)c2)o1	0	0	0	0	0	0.63µM
Cc1ccc(C(=O)NCC#N)cc1	0	0	0	0	0	0
O=C(COC(=O)c1ccc([N+](=O)[O-])o1)Nc1cccc2ccccc12	0	0	0	0	0	20µM
SMILES	Coupling enz	GALK inhibitor	PI4K2A block	TrxR1 substrate	Giardia kill	rTrxR1 inhibitor
CCOc1ccccc1CNC(=O)c1cccc(NC(=O)c2nsc3ccccc23)c1	-	-	0	0	-	0
CN(C)c1cncc(C(=O)O)c1	-55	0	0	0	0	0
CC(C)n1cc(/C=C/c2cc[n+](C)cc2)c2ccccc21	-33	0	0	0	0	0
COc1ccccc1N1CCN(C(=O)c2cc(-c3ccco3)on2)CC1	0	0	0	0	0	45µM
COc1ccc(CCNC(=O)c2nc(SCc3ccccc3F)ncc2Cl)cc1OC	-	-	0	0	-	0
C[C@@H]1[C@H](c2ccccc2)OCCS(=O)(=O)N1Cc1ccccc1F	-	-	-	0	-	0
Nc1cc(C(=O)O)c(N)c2c1C(=O)c1ccccc1C2=O	0	0	-55	0	0	0
Cc1ccc(CN(C)C(=O)c2cccc(S(=O)(=O)N3CCCC3)c2)o1	-	-	0	0	0	39.8µM
N#CCSc1nc2c(c(=O)n1Cc1ccco1)C1(CCCC1)Cc1ccccc1-2	0	0	0	0	0	45µM
Cc1nn(-c2ccccc2)c(-n2cccc2)c1C(=O)NCCCN1CCN(c2ccccc2F)CC1	-	-	0	0	-	0
CS(=O)(=O)c1ccc(C(=O)OCC(=O)NCc2cccs2)cc1[N+](=O)[O-]	-	-	0	0	0	1.8µM
